Results taken from PubChem BioAssay (EPA / NIEHS).
Several values for one entry are separate records, joined by “and”; a condition that tells them apart may be missing. Identical values can stand only once. A structure can be active in one record and inactive in another. Activity calls are given as the source filed them. How the source made its calls: active means hit-call score of the fitted dose curve at least 0.9, where 1 is the maximum; inactive means score below 0.9.

Assay: ATG_Ets_CIS: Attagene CIS-FACTORIAL HepG2 Assay for human Erythroblast Transformation Specific (ETS) (AID 2282941)
Settings: HepG2 ETS cis-reporter transcription, actives raise or lower the signal
Experimental: ATG_CIS is a cell-based, multiplexed-readout assay that uses HepG2, a human liver cell line, with measurements taken at 24 hours after chemical dosing in a 24-well plate.ATG_Ets_CIS is one of 52 assay component(s) measured or calculated from the ATG_CIS assay. It is designed to make measurements of mRNA induction, a form of inducible reporter, as detected with fluorescence intensity signals by Reverse transcription polymerase chain reaction (RT-PCR) and Capillary electrophoresis technology.Data from the assay component ATG_Ets_CIS was analyzed into 1 assay endpoint. This assay endpoint, ATG_Ets_CIS, was analyzed with bidirectional fitting relative to DMSO as the negative control and baseline of activity. Using a type of inducible reporter, measures of mRNA for gain or loss-of-signal activity can be used to understand the reporter gene at the transcription factor-level as they relate to the gene ETS1. Furthermore, this assay endpoint can be referred to as a primary readout, because this assay has produced multiple assay endpoints where this one serves a reporter gene function. To generalize the intended target to other relatable targets, this assay endpoint is annotated to the dna binding intended target family, where the subfamily is winged helix-turn-helix.
Human liver HepG2 cells are transiently transfected with multiple reporter transcription units (MRTUs) in 6-well plates using FuGene 6 reagent (Roche; 3 ml FuGene/1 mg DNA). The MRTU constructs are regulated by a cis-regulating element (promoter). […] A major difference between the CIS and TRANS system is that in CIS activities of endogenous TFs are measured, whereas the TRANS assay evaluates changes in activities of exogenous, chimeric NR-Gal4 proteins. […] At the end of 24 hour incubation, total RNA was isolated using TriZol reagent (Invitrogen). The isolated RNA is then reverse-transcribed using oligo(dT) primer and Mo-MLV reverse transcriptase (Invitrogen) with DNAse I (Ambion) treatment for 30 min. The one-tenth of the produced cDNA was amplified by PCR using Taq DNA polymerase (Invitrogen) and two reporter sequence-specific primers. The PCR products were fluorescently labeled by primer extension with 6-arboxyfluorescein (6-FAM) 5'-labeled reporter sequence-specific primer (2 min at 95 C, 20 s at 68 C and 10 min at 72 C) and these products were digested with 5U of HpaI (New England Biolabs) for 2h at 37 C. The fragments were purified using Qiaquick PCR columns (Qiagen), analyzed on an ABI 3130xL genetic analyzer (Applied Biosystems) with peak positions identified by using a set of X-rhodamine (ROX)-labeled MapMarker1000 molecular weight standards (BioVentures). The raw capillary electrophoresis data was processed using Attagraph software (Attagene).
In the case of ClC1C(Cl)C(Cl)C(Cl)C(Cl)C1Cl (stereo not given), the outcome is reported as “inactive” and the AC50 is reported as 8.89 µM (active). For O=S1OCC2C(CO1)C1(Cl)C(Cl)=C(Cl)C2(Cl)C1(Cl)Cl (stereo not given), the outcome was “inactive”. In the case of N#Cc1c(Cl)c(Cl)c(Cl)c(C#N)c1Cl, the outcome is reported as “inactive”. For COP(=S)(OC)Oc1ccc(SC)c(C)c1, the outcome was “inactive”. For COc1nn(CSP(=S)(OC)OC)c(=O)s1, the outcome was “inactive”. In the case of CN1CSC(=S)N(C)C1, the outcome is reported as “inactive”. For CNC(=O)CSP(=S)(OC)OC, the outcome was “inactive”. In the case of O=S(=O)(O)C(F)(F)C(F)(F)C(F)(F)C(F)(F)C(F)(F)C(F)(F)C(F)(F)C(F)(F)F, the outcome is reported as “inactive” and the AC50 is reported as 56.1 µM (active) and 233 µM (active). With CNC(=O)Oc1cccc(N=CN(C)C)c1 the outcome was “inactive”. In the case of CCC(C)(NC(=O)c1cc(Cl)c(C)c(Cl)c1)C(=O)CCl (stereo not given), the outcome is reported as “inactive”. For O=C(Nc1ccccc1)Nc1cnns1, the outcome was “inactive”. For CCOC1Oc2ccc(OS(C)(=O)=O)cc2C1(C)C (stereo not given), the outcome was “inactive”. In the case of CC(C)(C)C(O)/C(=C\c1ccc(Cl)cc1Cl)n1cncn1 (stereo not given), the outcome is reported as “inactive”. With C#CCN1C(=O)COc2cc(F)c(N3C(=O)C4=C(CCCC4)C3=O)cc21 the outcome was “inactive”. For O=[N+]([O-])c1c(Cl)c(Cl)c(Cl)c(Cl)c1Cl, the outcome was “inactive”. With N#CN the outcome was “inactive”. In the case of COc1cc(OC)nc(NC(=O)NS(=O)(=O)c2cc(NC=O)ccc2C(=O)N(C)C)n1, the outcome is reported as “inactive”. In the case of Oc1cc(Cl)ccc1Oc1ccc(Cl)cc1Cl, the outcome is reported as “inactive” and the AC50 is reported as 7.09 µM (active) and 17.9 µM (active) and 5.97 µM (active). For Clc1ccccc1-c1nnc(-c2ccccc2Cl)nn1, the outcome was “inactive”. With CCCN(CCC)c1c([N+](=O)[O-])cc(C(F)(F)F)cc1[N+](=O)[O-] the outcome was “inactive”. For Oc1ccc(Cl)cc1Cc1ccccc1, the outcome was “inactive” and the AC50 was 16.3 µM (active). In the case of CC[C@H](C)[C@H]1O[C@]2(C=C[C@@H]1C)C[C@@H]1C[C@@H](C/C=C(\C)[C@@H](O[C@H]3C[C@H](OC)[C@@H](O[C@H]4C[C@H](OC)[C@@H](O)[C@H](C)O4)[C@H](C)O3)[C@@H](C)/C=C/C=C3\CO[C@@H]4[C@H](O)C(C)=C[C@@H](C(=O)O1)[C@]34O)O2 (tested in a mixture with another compound), the outcome is reported as “inactive”. With O=C(NC(=O)c1c(F)cccc1F)Nc1ccc(OC(F)(F)C(F)OC(F)(F)F)c(Cl)c1 (stereo not given) the outcome was “inactive”. In the case of CCC(C)(C)C(=O)OC1=C(c2ccc(Cl)cc2Cl)C(=O)OC12CCCCC2, the AC50 is reported as 1.69 µM (active). In the case of CNC(=O)/C=C(\C)OP(=O)(OC)OC, the outcome is reported as “inactive”. For Cc1cc(C)nc(NC(=O)NS(=O)(=O)c2ccccc2C(=O)OC2COC2)n1, the outcome was “inactive”. In the case of CCN(CC)C(=O)SCc1ccc(Cl)cc1, the outcome is reported as “inactive”. With CC1(C)C(C=C(Cl)Cl)C1C(=O)OC(C#N)c1ccc(F)c(Oc2ccccc2)c1 (stereo not given) the outcome was “inactive”. In the case of COP(=S)(OC)Oc1ccc([N+](=O)[O-])cc1, the outcome is reported as “inactive”. For Cc1[nH]c(=O)n(C(C)(C)C)c(=O)c1Cl, the outcome was “inactive”. For [2H]C1([2H])[n+]2ccccc2-c2cccc[n+]2C1([2H])[2H], the outcome was “inactive”. In the case of CNC(=O)Oc1ccccc1OC(C)C, the outcome is reported as “inactive”. For CC(C)OC(=O)Nc1cccc(Cl)c1, the outcome was “inactive”. For CC(C)(C)C(O)C(Oc1ccc(Cl)cc1)n1cncn1 (stereo not given), the outcome was “inactive”. With CCc1ccc(C(=O)NN(C(=O)c2cc(C)cc(C)c2)C(C)(C)C)cc1 the outcome was “inactive”. In the case of CCS(=O)(=O)c1cccnc1S(=O)(=O)NC(=O)Nc1nc(OC)cc(OC)n1, the outcome is reported as “inactive”.
